In PubChem BioAssay AID1645855 (Buhrlage Lab, Dana-Farber Cancer Institute and Novartis …, 2021):
Hit rate of the full screen: of about 47,000 compounds, about 3,100 (6.6%) were called active. This is one part of a sample in which actives are shown more often than they occur. No stated cut-off is given here; in the data, active means inhibition above about 30%; inactive means the rest.

What follows are molecules tested against Ubiquitin carboxyl-terminal hydrolase 17-like protein 5 (Homo sapiens) (UniProt A8MUK1) (assay: inhibitors of human USP17 deubiquitinase (AID 1645855)). Conditions: purified USP17, Ub-rhodamine cleavage fluorescence, 3 h; at 50 µM; stronger effect = higher value.
Chain of Ubiquitin carboxyl-terminal hydrolase 17-like protein 5 (Homo sapiens) (A8MUK1 whole entry, looked up): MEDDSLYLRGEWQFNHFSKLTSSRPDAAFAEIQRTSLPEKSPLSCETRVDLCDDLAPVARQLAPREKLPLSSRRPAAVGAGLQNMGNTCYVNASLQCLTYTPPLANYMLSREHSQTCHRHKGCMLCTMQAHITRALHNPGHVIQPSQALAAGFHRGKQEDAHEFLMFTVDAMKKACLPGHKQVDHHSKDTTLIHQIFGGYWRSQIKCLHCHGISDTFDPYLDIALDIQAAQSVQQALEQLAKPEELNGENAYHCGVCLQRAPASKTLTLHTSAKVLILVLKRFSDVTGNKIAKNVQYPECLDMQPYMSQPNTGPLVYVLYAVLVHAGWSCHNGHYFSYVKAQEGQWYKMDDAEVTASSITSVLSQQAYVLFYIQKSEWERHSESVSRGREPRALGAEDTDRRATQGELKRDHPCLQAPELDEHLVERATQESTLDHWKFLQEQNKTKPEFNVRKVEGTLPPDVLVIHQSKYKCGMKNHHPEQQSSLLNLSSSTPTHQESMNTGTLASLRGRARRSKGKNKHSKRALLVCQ
`COc1cc([C@@H]2c3cc4c(cc3C[C@@H]3COC(=O)[C@H]32)OCO4)cc(OC)c1OC` was tested, and the inhibition was 68.6% (active). For `O=c1c2ccccc2nc(-c2ccccc2)n1-c1ccccn1`, the inhibition was -2.09% (inactive). `O=C1CSC(c2ccc(F)cc2)c2c(-c3ccccc3)nn(-c3ccccc3)c2N1` (stereo not given) was tested, and the inhibition was 6.01% (inactive). With `c1ccc(C2NCc3ccccc3-n3cccc32)cc1` (stereo not given) the inhibition was 1.12% (inactive). With `CN1C[C@H]2N(c3ncccn3)CCC[C@@]2(C(=O)NCC2CC2)C1` the inhibition was 8.79% (inactive).
